Here are results for 29 molecules from PubChem BioAssay.

This test can be described thus: small-molecule binders of probe aNOTCH2, primary screen, biochemical, small-molecule microarray, 635/667 nm fluorescence (AID 1121).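 Also: score merges feature fluorescence read at 667 nm with its signal to noise.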 Particulars: higher = more signal.
Turning to `COCC(=C=CC[C@@H](O)c1ccccc1OCCO)C[C@@H](O)c1cc(Cl)cc(Cl)c1O`, the composite z-score is -0.14.

In turn, `COc1ccc(C(=O)Nc2ccc(CN3C(=O)[C@@]4(O[C@@H](CCO)[C@H]([Si](C)(C)c5ccc(OC)cc5)[C@H]4C)c4ccccc43)cc2)cc1` yielded a composite z-score of -0.0999.

For `O=C1O[C@H](c2ccccc2)[C@H](c2ccccc2)N2[C@H]1[C@@H](C(=O)O)[C@]1(C(=O)Nc3ccc(C#CCCO)cc31)[C@H]2c1ccc(O)cc1`, the composite z-score was -0.0467.

`C=CC[C@@]1(C(N)=O)N=C(c2ccc(OCCCO)cc2)O[C@@H]1c1ccccc1CN=[N+]=[N-]` registered a composite z-score of -0.0712.

In the case of `COCCOC(=O)N1C(=O)[C@@]2(c3cc(C#CC4=CCCCC4)ccc31)[C@H](C(=O)N1CCc3cc(OC)c(OC)cc3C1)[C@H]1C(=O)O[C@H](c3ccccc3)[C@H](c3ccccc3)N1[C@@H]2c1ccc(OCCO)cc1`, the composite z-score is -0.152.

Molecule `COc1ccc(C(O)C2C=CC3C(=O)N(c4ccccc4)C(=O)C3N2Nc2ccccc2F)cc1OCc1ccccc1` (centres undefined) yielded a composite z-score of 0.114.

Turning to `C=C(COC)/C(=C/C[C@@H](OC(C)=O)c1ccc(CO)o1)c1cnc2ccccc2c1`, the composite z-score was 0.0616.

The molecule `O=C1C[C@]2(c3ccc([N+](=O)[O-])cc3)C(=O)N(CCN3CCOCC3)c3cc(CO)ccc3[C@H]2N1C1CCCCC1` showed a composite z-score of -0.0904.

Molecule `COC(=O)C=C(CC(O)c1cccc(Cl)c1)OC` (centres undefined) displayed a composite z-score of 0.436.

`COc1cc2c(cc1OC)CN(C(=O)[C@@H]1[C@H]3C(=O)O[C@H](c4ccccc4)[C@H](c4ccccc4)N3[C@H](c3ccc(O)cc3)[C@@]13C(=O)Nc1ccc(C#CC4(O)CCCCCC4)cc13)CC2`: the composite z-score worked out at 0.0834.

The molecule `[N-]=[N+]=NCc1ccccc1C[C@@]1(C(=O)NCC(O)CO)N=C(c2ccc(OCCCO)cc2)O[C@@H]1c1ccccc1N=[N+]=[N-]` (some centres undefined) had a composite z-score of -0.0814.

As to `CCOC(=O)C[C@H]1[C@H](OC(=O)Cc2ccc3c(c2)OCO3)[C@@H](NC(=O)c2ccc(-c3ccccc3)cc2)c2cc(OCCCO)ccc2N1C(=O)c1ccc2ccccc2n1`, the composite z-score is -0.182.

Molecule `O=C(NCc1ccccc1)[C@@]1(Cc2ccccc2)N=C(c2ccc(OCCCO)cc2)O[C@H]1c1ccccc1` displayed a composite z-score of 0.349.

Regarding `O=C1NC(=O)C2C1C=CC(C(O)c1ccccc1)N2Nc1ccc(Cl)cc1Cl` (centres undefined), the composite z-score is -0.0974.

In the case of `CN(C)CCCNC(=O)[C@@]1(c2ccc([N+](=O)[O-])cc2)CC(=O)N(C2CCCCC2)[C@@H]1c1ccc(CO)cc1`, the composite z-score is -0.146.

`COC(=O)[C@@]1(Cc2ccccc2)[C@H]2c3cc(C(=O)N4CCCC4)n(Cc4cccc5ccccc45)c3C[C@H]2CN1C(=O)c1ccccc1`: the composite z-score was 0.707.

In turn, `CC(C)(C)OC(=O)CC[C@@]1(C(N)=O)N=C(c2ccc(OCCCO)cc2)O[C@@H]1c1ccccc1` returned a composite z-score of 0.011.

On to `COc1cc2c(cc1O)C=[N+](Cc1cccc(OC(F)(F)F)c1)CC2`, for which the composite z-score was -0.172.

In the case of `C=C(C)C1C(=C)CN([C@H](CO)c2ccccc2)C1=O` (some centres undefined), the composite z-score is -0.133.

`COCCCNC(=O)C1N=C(c2ccc(OCCCO)cc2)N(c2ccccc2)O1` (centres undefined) displayed a composite z-score of -0.112.

In the case of `C=CC[C@@]1(C(=O)NCc2ccccc2)N=C(c2ccc(OCCCO)cc2)O[C@@H]1c1ccccc1N=[N+]=[N-]`, the composite z-score stood at 0.0186.

The molecule `CCOc1cc(C(O)C2C=CC3C(=O)N(c4ccccc4)C(=O)C3N2Nc2ccccc2)ccc1O` (centres undefined) had a composite z-score of -0.164.

In turn, `O=C1O[C@H](c2ccccc2)[C@H](c2ccccc2)N2[C@H]1[C@@H](C(=O)NC[C@H](O)c1ccccc1)[C@]1(C(=O)Nc3ccccc31)[C@H]2c1ccc(OCCO)cc1` displayed a composite z-score of -0.082.

`COc1ccc(C(O)C2C=CC3C(=O)N(C)C(=O)C3N2N2CCCCC2)c2ccccc12` (centres undefined) gave a composite z-score of -0.0351.

On to `CN1C(=O)[C@]2(Cc3ccccc3)N=C(c3ccc(OCCCO)cc3)O[C@@H]2c2ccccc21`, for which the composite z-score is -0.0734.

`C=CCOC(=O)[C@H]1[C@@H]2C(=O)O[C@@H](c3ccccc3)[C@@H](c3ccccc3)N2[C@@H](c2ccc(OCCOC(=O)[C@@H]3C[C@@H]4C(=O)N[C@@H](CCCCN(C)C)C(=O)N4[C@@H]3c3ccc(O)cc3)cc2)[C@]12C(=O)Nc1ccc(I)cc12` had a composite z-score of -0.18.

Turning to `CC(C)(C)OC(=O)CC[C@@]1(C(=O)NCC(O)CO)N=C(c2ccc(OCCCO)cc2)O[C@@H]1c1ccccc1N=[N+]=[N-]` (some centres undefined), the composite z-score came to 0.0083.

As to `O=C1NCC(=O)N2[C@@H]1C[C@@H](C(=O)O)[C@H]2c1cccc(OCCO)c1`, the composite z-score stood at 1.12.

In turn, `CC(C)OC(=O)C=C1C[C@@H](c2ccccc2C(F)(F)F)O[C@@H](c2ccccc2C(F)(F)F)O1` showed a composite z-score of -0.216.
